{
  "source": "PubChem BioAssay AID1159580",
  "about": "(chemical genetic matrix, 2015)",
  "experiment": "chemical genetic growth profiling, strain panel (AID 1159580);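 also: tested at 20 µM; growth read once vehicle control cultures reached saturation at 30 °C; 1 = growth at the plate median or of vehicle wells; lower values mean less growth of the strain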",
  "settings": "growth OD",
  "note": "Screen size: about 5,500 compounds; about 2,000 (36%) were called active. Not shown: some 18% with an inconclusive outcome. Some of the results follow. Values without a mark were called inactive. Rule as the data show it: active = normalized growth mostly below about 0.91 (no sharp cut-off); inconclusive = no clear call, values can overlap the other calls; inactive = mostly above about 0.92.",
  "data": [
    {"molecule": "CC1(C)C(C(Cl)Cl)C2(Cl)C(Cl)C(Cl)C1(Cl)C2(Cl)Cl", "note": "(centres undefined)", "values": [
      {"measurement": "normalized growth", "setting": "S. cerevisiae deletion strains, locus YJR043C, strain POL32, stronger effect = lower value", "value": 0.978},
      {"measurement": "normalized growth", "setting": "S. cerevisiae deletion strains, locus YJR075W, strain HOC1, stronger effect = lower value", "value": 0.985},
      {"measurement": "normalized growth", "setting": "S. cerevisiae deletion strains, locus YKL009W, strain mrt4, stronger effect = lower value", "value": 0.965},
      {"measurement": "normalized growth", "setting": "S. cerevisiae deletion strains, locus YKL068W, stronger effect = lower value", "value": 0.983},
      {"measurement": "normalized growth", "setting": "S. cerevisiae deletion strains, locus YKL085W, strain MDH1 (second series), stronger effect = lower value", "value": 0.973},
      {"measurement": "normalized growth", "setting": "S. cerevisiae deletion strains, locus YKL085W, strain MDH1, stronger effect = lower value", "value": 0.973},
      {"measurement": "normalized growth", "setting": "S. cerevisiae deletion strains, locus YKL160W, strain elf1, stronger effect = lower value", "value": 0.969},
      {"measurement": "normalized growth", "setting": "S. cerevisiae deletion strains, locus YKL190W, strain CNB1, stronger effect = lower value", "value": 0.997},
      {"measurement": "normalized growth", "setting": "S. cerevisiae deletion strains, locus YKR001C, strain vps1, stronger effect = lower value", "value": 0.964},
      {"measurement": "normalized growth", "setting": "S. cerevisiae deletion strains, locus YKR026C, strain gcn3, stronger effect = lower value", "value": 0.989},
      {"measurement": "normalized growth", "setting": "S. cerevisiae deletion strains, locus YKR091W, strain srl3, stronger effect = lower value", "value": 0.985},
      {"measurement": "normalized growth", "setting": "S. cerevisiae deletion strains, locus YLL001W, strain dnm1, stronger effect = lower value", "value": 0.994},
      {"measurement": "normalized growth", "setting": "S. cerevisiae deletion strains, locus YLL026W, stronger effect = lower value", "value": 0.981},
      {"measurement": "normalized growth", "setting": "S. cerevisiae deletion strains, locus YLL041C, strain sdh2, stronger effect = lower value", "value": 0.989},
      {"measurement": "normalized growth", "setting": "S. cerevisiae deletion strains, locus YLR027C, strain aat2, stronger effect = lower value", "value": 0.97},
      {"measurement": "normalized growth", "setting": "S. cerevisiae deletion strains, locus YLR039C, strain RIC1, stronger effect = lower value", "value": 0.883},
      {"measurement": "normalized growth", "setting": "S. cerevisiae deletion strains, locus YLR058C, strain SHM2, stronger effect = lower value", "value": 0.983},
      {"measurement": "normalized growth", "setting": "S. cerevisiae deletion strains, locus YLR102C, strain apc9, stronger effect = lower value", "value": 0.979},
      {"measurement": "normalized growth", "setting": "S. cerevisiae deletion strains, locus YLR221C, strain rsa3, stronger effect = lower value", "value": 0.961},
      {"measurement": "normalized growth", "setting": "S. cerevisiae deletion strains, locus YLR258W, strain gsy2, stronger effect = lower value", "value": 0.975},
      {"measurement": "normalized growth", "setting": "S. cerevisiae deletion strains, locus YLR262C, strain YPT6 (second series), stronger effect = lower value", "value": "0.817 (active)"},
      {"measurement": "normalized growth", "setting": "S. cerevisiae deletion strains, locus YLR262C, strain YPT6, stronger effect = lower value", "value": 0.884},
      {"measurement": "normalized growth", "setting": "S. cerevisiae deletion strains, locus YLR268W, strain sec22, stronger effect = lower value", "value": 0.97},
      {"measurement": "normalized growth", "setting": "S. cerevisiae deletion strains, locus YLR320W, strain mms22, stronger effect = lower value", "value": 0.878},
      {"measurement": "normalized growth", "setting": "S. cerevisiae deletion strains, locus YLR330W, strain CHS5, stronger effect = lower value", "value": 0.991},
      {"measurement": "normalized growth", "setting": "S. cerevisiae deletion strains, locus YLR342W, strain FKS1 (second series), stronger effect = lower value", "value": 0.913},
      {"measurement": "normalized growth", "setting": "S. cerevisiae deletion strains, locus YLR342W, strain FKS1, stronger effect = lower value", "value": 0.964},
      {"measurement": "normalized growth", "setting": "S. cerevisiae deletion strains, locus YLR357W, strain rsc2, stronger effect = lower value", "value": 0.993},
      {"measurement": "normalized growth", "setting": "S. cerevisiae deletion strains, locus YLR370C, strain arc18, stronger effect = lower value", "value": 0.991},
      {"measurement": "normalized growth", "setting": "S. cerevisiae deletion strains, locus YLR371W, strain rom2, stronger effect = lower value", "value": 0.968},
      {"measurement": "normalized growth", "setting": "S. cerevisiae deletion strains, locus YLR384C, strain iki3, stronger effect = lower value", "value": 0.974},
      {"measurement": "normalized growth", "setting": "S. cerevisiae deletion strains, locus YLR418C, strain cdc73, stronger effect = lower value", "value": 0.879},
      {"measurement": "normalized growth", "setting": "S. cerevisiae deletion strains, locus YML016C, strain PPZ1, stronger effect = lower value", "value": 0.986},
      {"measurement": "normalized growth", "setting": "S. cerevisiae deletion strains, locus YML032C, strain rad52, stronger effect = lower value", "value": 0.956},
      {"measurement": "normalized growth", "setting": "S. cerevisiae deletion strains, locus YML120C, strain ndi1, stronger effect = lower value", "value": 0.983},
      {"measurement": "normalized growth", "setting": "S. cerevisiae deletion strains, locus YML124C, strain tub3, stronger effect = lower value", "value": 0.976},
      {"measurement": "normalized growth", "setting": "S. cerevisiae deletion strains, locus YMR058W, strain fet3, stronger effect = lower value", "value": 0.991},
      {"measurement": "normalized growth", "setting": "S. cerevisiae deletion strains, locus YMR078C, strain ctf18, stronger effect = lower value", "value": 0.953},
      {"measurement": "normalized growth", "setting": "S. cerevisiae deletion strains, locus YMR125W, strain sto1, stronger effect = lower value", "value": 0.995},
      {"measurement": "normalized growth", "setting": "S. cerevisiae deletion strains, locus YMR129W, stronger effect = lower value", "value": 0.972},
      {"measurement": "normalized growth", "setting": "S. cerevisiae deletion strains, locus YMR205C, strain PFK2, stronger effect = lower value", "value": 0.883},
      {"measurement": "normalized growth", "setting": "S. cerevisiae deletion strains, locus YMR223W, strain ubp8, stronger effect = lower value", "value": 0.963},
      {"measurement": "normalized growth", "setting": "S. cerevisiae deletion strains, locus YMR231W, strain pep5, stronger effect = lower value", "value": 0.977},
      {"measurement": "normalized growth", "setting": "S. cerevisiae deletion strains, locus YMR263W, strain SAP30, stronger effect = lower value", "value": 0.988},
      {"measurement": "normalized growth", "setting": "S. cerevisiae deletion strains, locus YMR307W, strain GAS1, stronger effect = lower value", "value": 0.967},
      {"measurement": "normalized growth", "setting": "S. cerevisiae deletion strains, locus YNL067W, strain RPL9B, stronger effect = lower value", "value": 0.993},
      {"measurement": "normalized growth", "setting": "S. cerevisiae deletion strains, locus YNL071W, strain lat1, stronger effect = lower value", "value": "0.834 (active)"},
      {"measurement": "normalized growth", "setting": "S. cerevisiae deletion strains, locus YNL128W, strain TEP1, stronger effect = lower value", "value": 0.992},
      {"measurement": "normalized growth", "setting": "S. cerevisiae deletion strains, locus YNL153C, strain GIM3, stronger effect = lower value", "value": 0.988},
      {"measurement": "normalized growth", "setting": "S. cerevisiae deletion strains, locus YNL209W, strain ssb2, stronger effect = lower value", "value": 0.979},
      {"measurement": "normalized growth", "setting": "S. cerevisiae deletion strains, locus YNL233W, strain BNI4, stronger effect = lower value", "value": 0.999},
      {"measurement": "normalized growth", "setting": "S. cerevisiae deletion strains, locus YNL248C, strain rpa49, stronger effect = lower value", "value": 0.99},
      {"measurement": "normalized growth", "setting": "S. cerevisiae deletion strains, locus YNL250W, strain rad50, stronger effect = lower value", "value": 0.95},
      {"measurement": "normalized growth", "setting": "S. cerevisiae deletion strains, locus YNL271C, strain bni1, stronger effect = lower value", "value": 0.975},
      {"measurement": "normalized growth", "setting": "S. cerevisiae deletion strains, locus YNL298W, strain CLA4, stronger effect = lower value", "value": 0.958},
      {"measurement": "normalized growth", "setting": "S. cerevisiae deletion strains, locus YNL307C, strain MCK1, stronger effect = lower value", "value": "0.778 (active)"},
      {"measurement": "normalized growth", "setting": "S. cerevisiae deletion strains, locus YNL322C, strain KRE1 (second series), stronger effect = lower value", "value": 0.979},
      {"measurement": "normalized growth", "setting": "S. cerevisiae deletion strains, locus YNL322C, strain KRE1, stronger effect = lower value", "value": 0.987},
      {"measurement": "normalized growth", "setting": "S. cerevisiae deletion strains, locus YNR049C, strain mso1, stronger effect = lower value", "value": 0.985},
      {"measurement": "normalized growth", "setting": "S. cerevisiae deletion strains, locus YNR052C, strain pop2, stronger effect = lower value", "value": 0.963},
      {"measurement": "normalized growth", "setting": "S. cerevisiae deletion strains, locus YOL006C, strain TOP1, stronger effect = lower value", "value": 0.926},
      {"measurement": "normalized growth", "setting": "S. cerevisiae deletion strains, locus YOL012C, strain htz1", "value": 1.18},
      {"measurement": "normalized growth", "setting": "S. cerevisiae deletion strains, locus YOL147C, strain pex11, stronger effect = lower value", "value": 0.973},
      {"measurement": "normalized growth", "setting": "S. cerevisiae deletion strains, locus YOR001W, strain rrp6, stronger effect = lower value", "value": 0.995},
      {"measurement": "normalized growth", "setting": "S. cerevisiae deletion strains, locus YOR061W, strain CKA2, stronger effect = lower value", "value": 0.992},
      {"measurement": "normalized growth", "setting": "S. cerevisiae deletion strains, locus YOR069W, strain VPS5, stronger effect = lower value", "value": 0.985},
      {"measurement": "normalized growth", "setting": "S. cerevisiae deletion strains, locus YOR070C, strain gyp1, stronger effect = lower value", "value": 0.991},
      {"measurement": "normalized growth", "setting": "S. cerevisiae deletion strains, locus YOR080W, strain dia2, stronger effect = lower value", "value": 0.974},
      {"measurement": "normalized growth", "setting": "S. cerevisiae deletion strains, locus YOR083W, strain WHI5, stronger effect = lower value", "value": 0.982},
      {"measurement": "normalized growth", "setting": "S. cerevisiae deletion strains, locus YOR106W, strain vam3, stronger effect = lower value", "value": 0.95},
      {"measurement": "normalized growth", "setting": "S. cerevisiae deletion strains, locus YOR136W, strain idh2, stronger effect = lower value", "value": 0.978},
      {"measurement": "normalized growth", "setting": "S. cerevisiae deletion strains, locus YOR144C, strain elg1, stronger effect = lower value", "value": 0.967},
      {"measurement": "normalized growth", "setting": "S. cerevisiae deletion strains, locus YOR184W, strain ser1, stronger effect = lower value", "value": 0.879},
      {"measurement": "normalized growth", "setting": "S. cerevisiae deletion strains, locus YOR265W, strain rbl2, stronger effect = lower value", "value": 0.98},
      {"measurement": "normalized growth", "setting": "S. cerevisiae deletion strains, locus YOR270C, strain vph1, stronger effect = lower value", "value": 0.922},
      {"measurement": "normalized growth", "setting": "S. cerevisiae deletion strains, locus YOR290C, strain snf2, stronger effect = lower value", "value": 0.977},
      {"measurement": "normalized growth", "setting": "S. cerevisiae deletion strains, locus YOR316C, strain cot1, stronger effect = lower value", "value": 0.973},
      {"measurement": "normalized growth", "setting": "S. cerevisiae deletion strains, locus YPL051W, strain arl3, stronger effect = lower value", "value": 0.937},
      {"measurement": "normalized growth", "setting": "S. cerevisiae deletion strains, locus YPL055C, strain LGE1, stronger effect = lower value", "value": 0.981},
      {"measurement": "normalized growth", "setting": "S. cerevisiae deletion strains, locus YPL078C, strain atp4, stronger effect = lower value", "value": 0.988},
      {"measurement": "normalized growth", "setting": "S. cerevisiae deletion strains, locus YPL106C, strain sse1, stronger effect = lower value", "value": 0.984},
      {"measurement": "normalized growth", "setting": "S. cerevisiae deletion strains, locus YPL240C, strain hsp82, stronger effect = lower value", "value": 0.982},
      {"measurement": "normalized growth", "setting": "S. cerevisiae deletion strains, locus YPL241C, strain CIN2, stronger effect = lower value", "value": 0.988},
      {"measurement": "normalized growth", "setting": "S. cerevisiae deletion strains, locus YPR119W, strain clb2, stronger effect = lower value", "value": 0.973},
      {"measurement": "normalized growth", "setting": "S. cerevisiae deletion strains, locus YPR141C, strain kar3, stronger effect = lower value", "value": 0.963},
      {"measurement": "normalized growth", "setting": "S. cerevisiae deletion strains, locus YPR163C, strain tif3, stronger effect = lower value", "value": 0.946},
      {"measurement": "normalized growth", "setting": "S. cerevisiae deletion strains, locus YPR167C, strain met16, stronger effect = lower value", "value": 0.978},
      {"measurement": "normalized growth", "setting": "S. cerevisiae deletion strains, strain wtn01, stronger effect = lower value", "value": 0.966},
      {"measurement": "normalized growth", "setting": "S. cerevisiae strains, strain wild type, stronger effect = lower value", "value": 0.986}
    ]}
  ]
}
